Only some compounds are listed: those with a hit (about 6.7% of all), similar ones and a draw of the others.
C diff HTS: C. difficile growth inhibition. AID 1259249. growth activity, negative = inhibition, % at 16 µg/mL (by protocol). actives 0.25% (n = 86,000). Clostridium difficile clinical isolate growth, OD600, 24 h; active compounds read low;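 active = mean growth activity at or below -80% and every replicate also at or below -80%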;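 note: 0% = DMSO wells and -100% = levofloxacin 16 µg/mL wells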
T cruzi growth: inhibitors of T. cruzi proliferation; T. cruzi beta-gal in NIH3T3, GalScreen luminescence, 90 h; actives 5.9% (n = 77,000); inhibition, % at 8.34 µM;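 active = mean inhibition above about 93%, with at least 55% of replicates each passing it, limit read from the data, passing the limit was not always enough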
Pf Dd2 growth: inhibitors of Plasmodium falciparum Dd2 growth. P. falciparum Dd2 growth, SYBR Green, 72 h; active compounds read low. activity change, % at 10 µM. actives 2.3% (n = 94,000); in the data active = activity change below about -80%
An asterisk follows results filed as active; x = not tested or not shown; ! = not confirmed by another sample.

SMILES	C diff HTS	T cruzi growth	Pf Dd2 growth
C[C@@H]1CN([C@H](C)CO)C(=O)CCCn2cc(nn2)CO[C@H]1CN(C)C(=O)c1ccc(N2CCN(C)CC2)cc1	-8.1	-5.3	-2.3
O=S(=O)(c1ccc(F)cc1)N1C[C@@H]2N[C@H](C1)C2c1ccc(/C=C/c2ccccc2)cc1 (stereo partly drawn)	-98.8*!	x	-40.5
Cc1ccc(S(=O)(=O)Nc2ccc3c(c2)CC(=O)N([C@@H](C)CO)C[C@H](C)[C@H](CN(C)Cc2ccc4c(c2)OCO4)O3)cc1	-20.3	55.1	-3.1
COc1cccc(-c2cccc(-c3nc(C(=O)Nc4ccc(-c5ccccc5)cc4)cc4c3[C@@H](CCO)N(S(=O)C(C)(C)C)C4)c2)c1 (stereo partly drawn)	-10.3	x	-84.2*
CO[C@H]1CN(C)C(=O)c2cc(NC(C)=O)ccc2OC[C@@H](C)N(C(=O)c2cnccn2)C[C@@H]1C	x	-122.6	3.0
N#Cc1cccc(-c2ccc(C3[C@@H]4CN(C(=O)C5CC5)C[C@H]3N4)cc2)c1 (stereo partly drawn)	-5.3	x	-90.2*!
C[C@@H]1CN([C@H](C)CO)C(=O)c2c(c3ccccc3n2C)-c2ccccc2CO[C@H]1CN(C)S(=O)(=O)c1cccc(F)c1	0.0	65.8	-62.9
CC(C)COC(=O)N(C)C[C@H]1OCc2ccccc2-c2c(n(C)c3ccccc23)C(=O)N([C@H](C)CO)C[C@@H]1C	25.2	84.6	-41.0
C[C@H]1CN([C@@H](C)CO)C(=O)c2c(c3ccccc3n2C)-c2ccccc2CO[C@@H]1CN(C)S(=O)(=O)c1ccccc1	x	91.2	-79.2
CCC(=O)N1CCC2(CC1)CN(S(C)(=O)=O)[C@H](CO)c1[nH]c3cc(OC)ccc3c12	x	x	40.2
CC(C)C#Cc1ccc2c(c1)O[C@H](CN(C)C(=O)Cc1ccccn1)[C@H](C)CN([C@@H](C)CO)S2(=O)=O	0.6	10.9	-15.5
C[C@@H]1CCCCO[C@H](CN(C)C(=O)Nc2ccc3c(c2)OCO3)[C@H](C)CN([C@@H](C)CO)C(=O)c2cc(NS(=O)(=O)c3cn(C)cn3)ccc2O1	8.6	78.3	-60.9
COCC(=O)Nc1ccc2c(c1)[C@H]1C[C@@H](CC(=O)NCc3ccccc3OC)O[C@@H](CO)[C@H]1O2	-2.6	7.2	-11.7
C/C=C/c1ccc([C@@H]2[C@@H](CNC(=O)CC3CC3)N(C(C)=O)[C@H]2CO)cc1	-4.5	26.9	4.1
CNC[C@H]1OCCCC[C@@H](C)Oc2ccc(NC(=O)Nc3c(C)noc3C)cc2C(=O)N([C@@H](C)CO)C[C@@H]1C	-0.2	-6.6	x
C[C@@H]1CN([C@@H](C)CO)S(=O)(=O)c2ccc(Br)cc2O[C@@H]1CN(C)Cc1ccc(C(=O)O)cc1	-0.6	16.4	28.0
COc1cc(CN2CC3(CCN(C(=O)c4cccnc4)CC3)c3c([nH]c4cc(OC)ccc34)[C@@H]2CO)cc(OC)c1	-0.7	x	-89.4*
C[C@@H]1CCCCO[C@@H](CN(C)Cc2ccc(C(F)(F)F)cc2)[C@@H](C)CN([C@H](C)CO)C(=O)c2cc(NC(=O)C3CCCCC3)ccc2O1	4.3	70.1	38.5
O=C(NC[C@H]1CC[C@H]2[C@H](CN2C(=O)CN2CCOCC2)O1)NC1CCCCC1	-2.8	x	37.7
C[C@@H]1CN([C@@H](C)CO)S(=O)(=O)c2ccc(Br)cc2O[C@H]1CN(C)Cc1cccnc1	-2.2	x	-23.3
C[C@@H]1CN([C@H](C)CO)S(=O)(=O)c2ccc(C#CC3CC3)cc2O[C@H]1CN(C)C(=O)c1ccccc1	-6.3	87.0	-75.4
C[C@@H]1CN([C@@H](C)CO)C(=O)c2cccc(NC(=O)CCCCCC(=O)Nc3ccccc3N)c2O[C@H]1CN(C)Cc1ccc(-c2ccccc2)cc1	-5.2	x	-90.7*
C[C@H]1CN([C@@H](C)CO)C(=O)c2cccc(NC(=O)CCCCCC(=O)Nc3ccccc3N)c2O[C@@H]1CN(C)C(=O)Nc1ccc(C(F)(F)F)cc1	-2.6	x	-82.0*
CC(=O)N[C@@H]1CC[C@H](CCNC(=O)Nc2ccc(C(F)(F)F)cc2)O[C@H]1CO	-93.8*	10.8	0.1
CCCNC(=O)N1CC2(CN(C(=O)C3CCC3)C2)c2c([nH]c3cc(OC)ccc23)[C@H]1CO	1.8	x	-85.1*
C[C@@H]1CN([C@H](C)CO)C(=O)c2c(c3ccccc3n2C)-c2ccccc2CO[C@@H]1CN(C)S(=O)(=O)c1ccc(Cl)cc1	x	68.6	-80.8*
CO[C@H]1CN(C)C(=O)c2cc(NC(=O)Nc3c(C)noc3C)ccc2OC[C@H](C)N(C)C[C@@H]1C	3.7	-11.4	19.2

Assay outcomes as filed in PubChem.
